# Records with an inconclusive call do not appear. A call without a number means that no potency is given here. Active and inactive are the calls of the source. Unless noted, the call rests on the fitted dose curve; in most records, active means well fitted curve in the direction sought with a large enough effect; inconclusive means small, poorly fitted or top-dose-only effect, or another doubt; inactive means no such curve, though single readings can be large; an effect the other way counts as inactive or inconclusive.
# How the values were obtained:
# [1] = Cytometric Cell-Based qHTS for Inhibitors of the mTORC1 Signaling Pathway in MEF (Tsc2-/-, p53-/-) Cells (AID 2660);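 further: Tsc2 and p53 null MEFs carrying empty vector with compound for 24 h; percent of cells above a phospho-rpS6 to PI ratio cutoff in each well; series mostly up to about 38 µM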
# In short: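 Readout: Alexa-488 phospho-rpS6 (Ser235/236) intensity divided by PI intensity, thresholded against 7.5 nM rapamycin wells and reported as % positive cells. PI cell count served as the viability measure. Compound exposure was 24 hrs at 37 degree Celsius.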
# [2] = High Content Imaging Cell-Based qHTS for Inhibitors of the mTORC1 Signaling Pathway in MEF (Tsc2-/-, p53-/-) Cells (AID 2666);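 further: percent of cells scored positive for phospho-rpS6 Ser235/236 immunostaining by imaging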
# In short: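 Tsc2-/-, p53-/- MEFs (empty-vector stable) grown in DMEM + 10% FBS were exposed to compounds for 24 hrs at 37 degree Celsius, fixed, and stained with Alexa-488 anti-phospho-rpS6 Ser235/236 plus Hoechst. Imaging gave the percentage of positive cells per well.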
# [3] = High Content Imaging Cell-Based qHTS for Inhibitors of the mTORC1 Signaling Pathway in MEF Cells (AID 2667); further: potency means the concentration at half of the fitted maximal effect
# In short: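 Tsc2-/-, p53-/- MEFs stably re-expressing WT Tsc2, grown in DMEM + 10% FBS, were treated with compounds for 24 hrs at 37 degree Celsius, fixed, and stained with Alexa-488 phospho-rpS6 Ser235/236 antibody plus Hoechst; results given as % positive cells.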
# [4] = Cytometry Cell-Based qHTS for Inhibitors of the mTORC1 Signaling Pathway in MEF cells (AID 2668);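 further: Tsc2-/- p53-/- mouse embryonic fibroblasts stably re-expressing wild-type Tsc2; percent cells positive for phospho-rpS6 Ser235/236 relative to propidium iodide stain; series mostly up to about 38 µM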
# In short: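 Tsc2-/-, p53-/- MEFs re-expressing WT Tsc2; cpd 24 hrs, 37 degree Celsius; PFA fix, Alexa-488 p-rpS6 (Ser235/236) Ab 2 hrs RT, PI counterstain; Acumen 488nm scan; p-S6/PI ratio → % positive cells; PI count = viability.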
# [5] = target: Ubiquitin carboxyl-terminal hydrolase 2 (Homo sapiens) (UniProt O75604); experiment: qHTS Validation Assay for Inhibitors of Ubiquitin-specific Protease USP2a Using CHOP2 as the Reporter (AID 463106)
# In short: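 Readout was coupled fluorescence (Ex 485/Em 531 nm), read 60 min after adding 25 nM final Ub-CHOP2 and 25 nM reporter substrate. Beforehand, 10 nM final USP2 core had 30 min at RT with compound in pH 8.0 buffer. Curves were fitted after normalization to NEM and flagged for artifacts using time-zero reads.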
# [6] = target: DNA polymerase III PolC-type (Bacillus subtilis (strain 168)) (UniProt P13267); experiment: qHTS Validation Assay for the Inhibitors of DNA Replication in Gram-Positive Bacteria (AID 485295);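 further: reconstituted holoenzyme with PolC plus beta clamp SSB and primase; PicoGreen fluorescence of double-stranded DNA made on primed circular M13 template; series mostly up to about 57 µM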
# In short: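 First, compound is mixed with the reconstituted replication complex and held at room temperature. Next, circular single-stranded M13Gori with nucleotides starts synthesis. Finally, PicoGreen in EDTA halts the reaction and stains double-stranded product for fluorescence reading.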
# [7] = target: Tumor susceptibility gene 101 protein (Homo sapiens) (UniProt Q99816); experiment: qHTS Validation Assay for Iinhibitors of HIV-1 Budding by Blocking the Interaction of PTAP/TSG101 (AID 485342; calls by dose curve)
# In short: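 Binding of a FITC-tagged PTAP-motif peptide (50 nM) to the Tsg101 binding domain (10 uM) is monitored by fluorescence polarization. Compounds are pin-delivered before peptide addition, and incubation runs 20 min at room temperature.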
# [8] = qHTS Validation Assay to Find Inhibitors of Chronic Active B-Cell Receptor Signaling (AID 485345; active means well fitted curve in the direction sought with a large enough effect in the main read-out, with a control signal flat, not every such curve was filed as active)
# In short: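 Read-out: ratio of filter-corrected green (IkappaBalpha fusion) to red (native) luciferase signal in doxycycline-induced TMD8 cells after 4 h at 37C. Titration spanned 46 uM–3 nM; Data were normalised to basal cells and 10 uM MG-132 wells.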
# [9] = target: Beta-2 adrenergic receptor (Homo sapiens) (UniProt P07550); experiment: qHTS validation assay of beta-arrestin-biased ligands of beta2-adrenergic receptor (AID 485366)
# In short: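 Agonist activity is measured as luciferase luminescence downstream of beta-arrestin recruitment to recombinant beta2-AR in Tango cells. Exposure lasts 18 hr at 37 degrees C, and curves are categorized by r2, response size and activity.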
# [10] = target: ATP-dependent DNA helicase Q1 (Homo sapiens) (UniProt P46063); experiment: qHTS Validation Assay for Inhibitors of RecQ-Like Dna Helicase 1 (RECQ1) (AID 2353)
# In short: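 RECQ1T1 50 nM; forked duplex (20 bp + 30-nt ss tails) 200 nM, ATP 2 mM final; pH 8.0, 2 mM MgCl2, 2.5 ug/ml poly(dI-dC); 15 min compound preincubation; discontinuous kinetic read over 2 h at RT.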
# [11] = target: ATP-dependent 6-phosphofructokinase (Trypanosoma brucei brucei) (UniProt O15648); experiment: qHTS Validation Assay to Find Inhibitors of T. brucei phosphofructokinase (AID 485368)
# In short: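 Inhibition derived from concentration-response curves of luminescence, ranked by r2, response size and curve class; the underlying reaction used 1.25 nM PFK, 0.1 mM ATP and 0.5 mM F6P, 45 min, room temperature.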
# [12] = Quantitative high throughput screen for delayed death inhibitors of the malarial parasite plastid, 96 hour incubation (AID 488745); further: nearly all actives have a fitted effect of over 70% in size; further: potency means the concentration at half of the fitted maximal effect
# In short: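 Two-generation (96 h) exposure of luciferase-reporter P. falciparum in erythrocytes, 2% hematocrit, 0.1% parasitemia final, 37 C, 5% CO2, RPMI 1640 with 0.5% Albumax. Growth inhibition scored by reduced luminescence.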
# [13] = Quantitative high throughput screen for delayed death inhibitors of the malarial parasite plastid, 48 hour incubation (AID 488752); further: nearly all actives have a fitted effect of over 65% in size; further: potency means the concentration at half of the fitted maximal effect
# In short: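 Cultures: infected erythrocytes at final 2% hematocrit and 0.1% parasitemia in Albumax-supplemented RPMI. Parasites express integrated firefly luciferase. Incubation with compound lasts 48 h before luminescent detection of remaining reporter activity.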
# [14] = Validation screen for small molecules that induce DNA re-replication in MCF 10A normal breast cells (AID 463097); further: nearly all actives have a fitted effect of over 60% in size; further: potency means the concentration at half of the fitted maximal effect
# In short: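 Image-based qHTS: normal breast cells are incubated with compound for 48 hr, stained with Hoechst, and scanned for total nuclear fluorescence. Compounds raising the fraction of nuclei with elevated DNA content count as re-replication inducers.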
# [15] = target: RecQ-like DNA helicase BLM (Homo sapiens) (UniProt P54132); experiment: qHTS Validation Assay for Inhibitors of Bloom's syndrome helicase (BLM) (AID 2364)
# In short: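 Forked 20-bp duplex substrate (200 nM, TAMRA/BHQ-2) plus 2 mM ATP added after 15 min compound preincubation with 50 nM enzyme, pH 8.0, poly(dI-dC) 2.5 ug/ml. Strand separation followed by fluorescence (525/598 nm) over 2 h, normalized to enzyme-free and DMSO controls.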
# [16] = Validation screen for inhibitors of Lassa infection (AID 463096; calls by dose curve; further: potency means the concentration at half of the fitted maximal effect)
# ATP-dependent DNA helicase Q1 (Homo sapiens), sequence (P46063 whole entry, looked up): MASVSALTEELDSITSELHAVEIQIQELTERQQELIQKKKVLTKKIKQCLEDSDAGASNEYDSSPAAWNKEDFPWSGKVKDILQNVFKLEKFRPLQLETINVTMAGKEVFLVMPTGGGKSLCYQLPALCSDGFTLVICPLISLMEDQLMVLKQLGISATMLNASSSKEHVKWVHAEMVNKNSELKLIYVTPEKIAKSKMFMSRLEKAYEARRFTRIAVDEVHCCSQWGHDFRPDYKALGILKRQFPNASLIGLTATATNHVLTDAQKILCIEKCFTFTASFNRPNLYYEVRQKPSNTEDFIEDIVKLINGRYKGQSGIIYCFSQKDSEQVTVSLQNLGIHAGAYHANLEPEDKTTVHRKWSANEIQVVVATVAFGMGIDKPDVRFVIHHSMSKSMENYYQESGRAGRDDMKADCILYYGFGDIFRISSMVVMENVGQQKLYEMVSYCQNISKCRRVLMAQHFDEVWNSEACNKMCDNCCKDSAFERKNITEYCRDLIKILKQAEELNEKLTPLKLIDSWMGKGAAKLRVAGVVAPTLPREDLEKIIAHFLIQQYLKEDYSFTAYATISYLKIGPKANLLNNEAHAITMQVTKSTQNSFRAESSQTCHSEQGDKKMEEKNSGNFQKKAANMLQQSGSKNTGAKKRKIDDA
# Tumor susceptibility gene 101 protein (Homo sapiens), sequence (Q99816 whole entry, looked up, the tested form may be a part): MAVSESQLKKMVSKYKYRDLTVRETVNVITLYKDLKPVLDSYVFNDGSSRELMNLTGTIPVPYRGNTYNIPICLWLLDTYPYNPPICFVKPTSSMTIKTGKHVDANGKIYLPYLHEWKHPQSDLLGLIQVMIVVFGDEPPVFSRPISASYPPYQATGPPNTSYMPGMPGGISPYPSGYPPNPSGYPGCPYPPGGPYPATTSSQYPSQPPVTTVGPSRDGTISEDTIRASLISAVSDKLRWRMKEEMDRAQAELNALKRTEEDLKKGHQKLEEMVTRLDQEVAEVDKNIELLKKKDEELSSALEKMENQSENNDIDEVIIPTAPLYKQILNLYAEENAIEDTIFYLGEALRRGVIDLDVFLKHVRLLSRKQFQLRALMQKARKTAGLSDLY
# RecQ-like DNA helicase BLM (Homo sapiens), sequence (P54132 whole entry, looked up): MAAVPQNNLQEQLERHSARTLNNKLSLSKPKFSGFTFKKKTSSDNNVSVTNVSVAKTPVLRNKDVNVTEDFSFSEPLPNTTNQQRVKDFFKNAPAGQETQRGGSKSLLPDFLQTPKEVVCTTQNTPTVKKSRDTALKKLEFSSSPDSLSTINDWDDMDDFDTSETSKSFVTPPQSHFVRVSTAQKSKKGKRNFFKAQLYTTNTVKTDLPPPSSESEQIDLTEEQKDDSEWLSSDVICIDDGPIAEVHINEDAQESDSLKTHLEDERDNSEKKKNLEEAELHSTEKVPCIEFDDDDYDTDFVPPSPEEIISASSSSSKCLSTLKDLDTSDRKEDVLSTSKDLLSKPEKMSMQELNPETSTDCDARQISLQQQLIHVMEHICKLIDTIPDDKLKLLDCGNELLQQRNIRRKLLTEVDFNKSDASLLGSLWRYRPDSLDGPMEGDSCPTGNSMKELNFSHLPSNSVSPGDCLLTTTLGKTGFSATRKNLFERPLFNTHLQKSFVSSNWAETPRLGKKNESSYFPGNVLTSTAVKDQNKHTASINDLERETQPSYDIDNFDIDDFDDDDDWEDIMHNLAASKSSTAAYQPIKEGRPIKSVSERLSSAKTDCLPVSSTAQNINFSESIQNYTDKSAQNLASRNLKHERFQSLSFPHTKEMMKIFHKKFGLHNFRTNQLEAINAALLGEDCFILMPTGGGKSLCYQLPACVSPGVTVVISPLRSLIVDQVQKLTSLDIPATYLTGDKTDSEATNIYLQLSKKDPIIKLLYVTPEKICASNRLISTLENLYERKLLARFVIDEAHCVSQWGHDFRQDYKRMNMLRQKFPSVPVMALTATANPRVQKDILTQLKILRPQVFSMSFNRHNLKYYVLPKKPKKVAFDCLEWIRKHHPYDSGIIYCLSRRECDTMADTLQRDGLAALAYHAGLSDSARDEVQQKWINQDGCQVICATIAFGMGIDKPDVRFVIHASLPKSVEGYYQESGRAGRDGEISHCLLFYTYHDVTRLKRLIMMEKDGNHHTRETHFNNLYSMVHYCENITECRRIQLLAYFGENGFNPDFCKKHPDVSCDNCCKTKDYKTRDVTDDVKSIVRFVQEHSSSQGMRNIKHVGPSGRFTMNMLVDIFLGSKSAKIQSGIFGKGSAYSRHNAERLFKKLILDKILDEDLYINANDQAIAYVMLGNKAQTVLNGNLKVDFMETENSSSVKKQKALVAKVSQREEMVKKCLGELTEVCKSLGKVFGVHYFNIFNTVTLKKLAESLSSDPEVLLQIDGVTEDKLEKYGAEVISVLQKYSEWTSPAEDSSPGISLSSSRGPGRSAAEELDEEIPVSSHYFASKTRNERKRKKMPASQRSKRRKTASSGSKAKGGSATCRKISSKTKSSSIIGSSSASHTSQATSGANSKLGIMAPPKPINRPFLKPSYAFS
# DNA polymerase III PolC-type (Bacillus subtilis (strain 168)), sequence (P13267 whole entry, looked up): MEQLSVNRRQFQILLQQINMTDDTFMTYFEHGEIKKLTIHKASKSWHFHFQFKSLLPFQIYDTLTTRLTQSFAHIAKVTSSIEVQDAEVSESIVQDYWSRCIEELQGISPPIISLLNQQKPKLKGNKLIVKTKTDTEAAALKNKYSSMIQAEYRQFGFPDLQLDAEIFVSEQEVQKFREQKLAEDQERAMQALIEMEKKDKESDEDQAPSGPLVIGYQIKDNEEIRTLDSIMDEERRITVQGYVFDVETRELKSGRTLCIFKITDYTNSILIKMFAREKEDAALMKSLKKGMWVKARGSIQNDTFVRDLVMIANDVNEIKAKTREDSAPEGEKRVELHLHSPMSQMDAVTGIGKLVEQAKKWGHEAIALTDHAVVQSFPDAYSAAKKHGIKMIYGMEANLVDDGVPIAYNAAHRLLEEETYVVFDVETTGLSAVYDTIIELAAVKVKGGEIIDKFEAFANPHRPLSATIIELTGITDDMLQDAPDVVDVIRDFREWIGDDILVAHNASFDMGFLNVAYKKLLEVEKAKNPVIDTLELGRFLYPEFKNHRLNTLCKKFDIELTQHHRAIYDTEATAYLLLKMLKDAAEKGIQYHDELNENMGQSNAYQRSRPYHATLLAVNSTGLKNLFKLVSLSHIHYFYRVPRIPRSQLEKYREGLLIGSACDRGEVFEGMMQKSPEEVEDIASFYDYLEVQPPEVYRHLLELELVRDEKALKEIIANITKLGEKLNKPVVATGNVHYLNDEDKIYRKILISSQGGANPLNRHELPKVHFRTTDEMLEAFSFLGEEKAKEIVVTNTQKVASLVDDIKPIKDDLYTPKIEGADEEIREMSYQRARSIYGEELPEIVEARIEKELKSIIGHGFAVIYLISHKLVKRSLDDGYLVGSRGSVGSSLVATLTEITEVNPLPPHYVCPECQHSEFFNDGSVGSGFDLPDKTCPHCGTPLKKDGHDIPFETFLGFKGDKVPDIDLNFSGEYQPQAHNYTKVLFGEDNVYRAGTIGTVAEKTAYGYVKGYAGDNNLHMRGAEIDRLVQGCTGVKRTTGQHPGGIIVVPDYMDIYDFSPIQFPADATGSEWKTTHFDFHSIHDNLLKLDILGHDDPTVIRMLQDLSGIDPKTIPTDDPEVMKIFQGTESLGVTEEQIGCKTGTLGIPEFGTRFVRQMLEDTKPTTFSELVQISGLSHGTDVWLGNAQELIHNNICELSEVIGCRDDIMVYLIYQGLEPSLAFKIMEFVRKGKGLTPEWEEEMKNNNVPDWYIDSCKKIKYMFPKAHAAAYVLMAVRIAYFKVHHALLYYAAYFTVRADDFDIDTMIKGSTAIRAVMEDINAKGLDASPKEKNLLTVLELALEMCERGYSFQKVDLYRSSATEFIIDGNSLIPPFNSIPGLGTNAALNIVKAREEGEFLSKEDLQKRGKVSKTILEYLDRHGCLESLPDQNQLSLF
# Beta-2 adrenergic receptor (Homo sapiens), sequence (P07550 whole entry, looked up): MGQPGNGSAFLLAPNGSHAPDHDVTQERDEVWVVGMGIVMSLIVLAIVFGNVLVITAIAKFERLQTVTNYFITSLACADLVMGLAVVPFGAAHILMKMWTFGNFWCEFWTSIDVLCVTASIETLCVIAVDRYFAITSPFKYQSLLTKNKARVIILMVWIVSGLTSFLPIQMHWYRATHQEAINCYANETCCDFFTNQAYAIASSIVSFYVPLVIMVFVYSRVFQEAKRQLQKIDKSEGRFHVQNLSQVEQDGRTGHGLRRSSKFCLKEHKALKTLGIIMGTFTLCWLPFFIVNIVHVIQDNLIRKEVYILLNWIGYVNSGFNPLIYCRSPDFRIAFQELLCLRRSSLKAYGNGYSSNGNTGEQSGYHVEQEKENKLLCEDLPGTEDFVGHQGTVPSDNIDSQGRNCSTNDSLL
# ATP-dependent 6-phosphofructokinase (Trypanosoma brucei brucei), sequence (O15648 whole entry, looked up): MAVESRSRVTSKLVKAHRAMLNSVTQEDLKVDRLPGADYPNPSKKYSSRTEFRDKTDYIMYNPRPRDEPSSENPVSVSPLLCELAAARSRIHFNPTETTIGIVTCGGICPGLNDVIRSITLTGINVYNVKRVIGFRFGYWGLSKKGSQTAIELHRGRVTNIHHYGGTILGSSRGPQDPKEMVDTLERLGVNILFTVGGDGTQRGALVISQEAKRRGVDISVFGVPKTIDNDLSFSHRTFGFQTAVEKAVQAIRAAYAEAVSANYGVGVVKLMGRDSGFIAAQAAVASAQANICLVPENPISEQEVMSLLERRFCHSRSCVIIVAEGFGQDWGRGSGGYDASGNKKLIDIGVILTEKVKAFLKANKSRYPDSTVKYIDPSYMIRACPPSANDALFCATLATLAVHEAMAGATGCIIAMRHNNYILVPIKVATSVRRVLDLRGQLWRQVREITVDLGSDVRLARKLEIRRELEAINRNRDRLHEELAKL
SMILES,Potency [1],Potency [2],Potency [3],Potency [4],Potency [5],Potency [6],outcome [7],Potency [8],outcome [9],Potency [10],Potency [11],Potency [12],Potency [13],Potency [14],Potency [15],Potency [16]
CCCC[N+]1(C)C2CC(OC(=O)[C@H](CO)c3ccccc3)CC1C1OC12 (stereo partly specified),inactive,inactive,inactive,inactive,inactive,inactive,inactive,inactive,inactive,–,–,–,–,–,–,–
CCCCCCC(C)(C)c1ccc([C@@H]2C[C@H](O)CC[C@H]2CCCO)c(O)c1,–,–,inactive,–,inactive,–,inactive,inactive,inactive,inactive,inactive,4.65 µM (active),11.7 µM (active),–,–,–
Cc1cc([C@@H]2CCCN2C)on1,inactive,inactive,inactive,–,inactive,inactive,inactive,inactive,inactive,–,–,–,–,–,–,–
C[N+]1(C)C2CCC1CC(OC(=O)c1c[nH]c3ccccc13)C2 (stereo unspecified),inactive,inactive,inactive,inactive,inactive,inactive,inactive,–,inactive,inactive,inactive,–,–,14.1 µM (active),–,–
O=[N+]([O-])/C=C/c1ccc2c(c1)OCO2,–,inactive,2.07 µM (active),–,inactive,inactive,–,–,inactive,–,–,–,–,–,–,–
CN1CC[C@@]2(C)c3cc(OC(=O)Nc4ccccc4)ccc3N(C)[C@@H]12,–,inactive,inactive,inactive,inactive,inactive,inactive,–,inactive,–,–,–,–,–,–,–
CCN1C[C@@]2(COC)C3[C@@H](OC)C4[C@@H]1C3([C@@H]1C[C@]3(O)[C@H](OC(=O)c5ccccc5)[C@@H]1[C@]4(OC(C)=O)[C@@H](O)[C@@H]3OC)[C@H](OC)C[C@H]2O,–,inactive,inactive,–,inactive,inactive,inactive,inactive,inactive,–,inactive,–,–,–,–,–
C=CCN(C1=NCCN1)c1c(Cl)cccc1Cl,–,inactive,inactive,inactive,inactive,inactive,inactive,inactive,inactive,–,inactive,–,–,–,–,–
CC(=O)OCC1=C(C(=O)O)N2C(=O)[C@@H](NC(=O)CCC[C@@H](N)C(=O)O)[C@H]2SC1,inactive,inactive,inactive,inactive,inactive,inactive,inactive,–,inactive,–,–,–,–,–,–,–
CN1CCc2cc(O)cc3c2[C@H]1Cc1ccc(O)c(O)c1-3,–,–,–,–,inactive,inactive,inactive,inactive,inactive,–,–,–,–,–,–,–
C=CCN1CC[C@]23c4c5ccc(O)c4O[C@@H]2/C(=N/N=C2\CC[C@@]4(O)C6Cc7ccc(O)c8c7[C@@]4(CCN6CC=C)[C@@H]2O8)CC[C@@]3(O)C1C5,–,–,–,–,inactive,inactive,inactive,–,inactive,inactive,inactive,2.94 µM (active),3.29 µM (active),15.8 µM (active),inactive,–
C=CCN1CCc2cccc3c2[C@H]1Cc1ccc(O)c(O)c1-3,inactive,inactive,7.36 µM (active),–,inactive,inactive,inactive,–,inactive,–,–,–,–,–,–,–
CCCN1CCC[C@@H](c2cccc(O)c2)C1,inactive,inactive,inactive,inactive,inactive,inactive,–,inactive,inactive,–,inactive,–,–,–,–,–
NC(N)=Nc1ccc2[nH]c3c(c2c1)C[C@@]1(O)[C@H]2Cc4ccc(O)c5c4[C@@]1(CCN2CC1CC1)[C@H]3O5,–,–,inactive,–,inactive,–,inactive,–,–,inactive,–,–,inactive,–,inactive,0.891 µM (active)
CCN(CCCl)Cc1ccccc1Br,–,inactive,inactive,inactive,inactive,inactive,–,inactive,inactive,inactive,inactive,inactive,inactive,inactive,–,inactive
C[N+]1(C)CCc2cc3c(cc2[C@H]1[C@@H]1OC(=O)c2c1ccc1c2OCO1)OCO3,–,inactive,inactive,inactive,inactive,inactive,–,–,inactive,–,–,–,–,–,–,–
N#CCCN,inactive,inactive,inactive,inactive,inactive,inactive,inactive,inactive,inactive,–,inactive,–,–,–,–,–
CC(N)c1cccc(Cl)c1Cl (stereo unspecified),–,inactive,inactive,inactive,inactive,inactive,inactive,inactive,inactive,inactive,–,inactive,inactive,inactive,inactive,inactive
COc1ccc2c(c1O)-c1cccc3c1[C@@H](C2)N(C)CC3,inactive,inactive,inactive,–,inactive,inactive,–,–,inactive,–,–,–,–,–,–,–
COc1ccc2c(c1)c(CCN1CCOCC1)c(C)n2C(=O)c1cccc(Cl)c1Cl,inactive,inactive,inactive,–,inactive,inactive,–,–,inactive,–,inactive,–,–,–,–,–
CC(C)[C@@]1(NC(=O)[C@@H]2C[C@@H]3c4cccc5[nH]cc(c45)C[C@H]3N(C)C2)O[C@@]2(O)[C@@H]3CCCN3C(=O)[C@H](Cc3ccccc3)N2C1=O,inactive,inactive,inactive,–,inactive,inactive,inactive,–,inactive,–,inactive,–,–,–,–,–
